# Experimental data published in PubChem BioAssay AID720697 (Broad Institute, 2013).
# Measured potencies and affinities stand elsewhere. Inconclusive results are not listed. Calls of active or inactive are those of the source.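 Rule for the calls: active = signal loss with fitted half-maximal concentration at or below twice the top valid tested dose in every test run; inconclusive = runs disagree, flat 30 to 70% signal loss, or poor fit; inactive = all runs flat, opposite direction, or potency beyond limit.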
# Experiment: general mammalian cell viability loss – inhibitor set, cherry-pick, set 2, cytotoxicity control for miR-122 modulator project, dose response (AID 720697);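 note: 0% = median of neutral control wells and -100% = MG132 positive control wells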
# Details: HEK293T viability, CellTiter-Glo luminescence, 48 h; series mostly up to 26 µM
SMILES,outcome,"activity change, negative = cytotoxicity"
COC(=O)C[C@@H]1CC[C@@H]2[C@H](COc3ccc(NC(=O)c4cc(F)cc(F)c4)cc3C(=O)N2C)O1,inactive,–
CCc1ccccc1NC(=O)CN(C)C(=O)Cn1ncc(Cl)c(Cl)c1=O,–,-65.2% [at 6 µM] (inactive)
CCNC(=O)Nc1ccc2c(c1)C(=O)N(C)[C@H]1CC[C@H](CC(=O)NCc3ccccc3F)O[C@H]1CO2,inactive,–
O=C(COC(=O)Cc1ccc(S(=O)(=O)N2CCOCC2)s1)Nc1ccc2c(c1)OCO2,inactive,–
CNC(=O)C[C@H]1CC[C@@H]2[C@H](COc3ccc(NC(=O)Nc4cccc(F)c4)cc3C(=O)N2C)O1,inactive,–
O=C(NCC(c1cccnc1)N1CCOCC1)NC1CCCCC1 (stereo unspecified),inactive,–
C/C=C/c1ccc([C@@H]2[C@@H](CO)N(C(C)=O)[C@@H]2CN(CC)C(=O)CN(C)C)cc1,inactive,–
Cc1ccc(NCC(=O)c2ccccc2)cc1Cl,inactive,–
COCC(=O)NC[C@H]1N[C@H](CO)[C@H]1c1ccc(C2=CCCC2)cc1,inactive,–
COC(=O)C[C@H]1CC[C@@H]2[C@@H](COc3ccc(NC(=O)c4cscn4)cc3C(=O)N2C)O1,inactive,–
COC(=O)C[C@@H]1CC[C@@H]2[C@@H](COc3ccc(NC(=O)c4cscn4)cc3C(=O)N2C)O1,inactive,–
CN1C(=O)c2cc(NC(=O)c3cccc(F)c3)ccc2OC[C@H]2O[C@@H](CC(=O)O)CC[C@H]21,inactive,–
O=CN1CCN(C(=O)c2ccccc2F)CC1,inactive,–
COCC(=O)N1[C@@H](CO)[C@@H]2c3ccccc3N(C(=O)c3cccnc3)C[C@@H]21,inactive,–
CCN(C[C@H]1[C@H](c2ccccc2)[C@@H](CO)N1S(C)(=O)=O)C(=O)C1CC1,inactive,–
O=C(C1CCCCC1)N1C[C@@H]2[C@H](c3ccccc31)[C@H](CO)N2Cc1ccccc1Cl,inactive,–
C[C@H](CO)N1C[C@H](C)[C@H](CN(C)C(=O)Nc2cccc3ccccc23)Oc2ncc(C#Cc3ccc(C(F)(F)F)cc3)cc2C1=O,inactive,–
CNC(=O)C[C@@H]1CC[C@H]2[C@@H](COc3ccc(NC(=O)c4cccc(OC)c4)cc3C(=O)N2C)O1,inactive,–
COc1cccc(-c2ccc3c(c2)O[C@H](CN(C)C(=O)C2CCOCC2)[C@H](C)CN([C@@H](C)CO)S3(=O)=O)c1,inactive,–
CCCNC(=O)N1C[C@@H]2[C@H](c3ccccc31)[C@@H](CO)N2Cc1cc(F)ccc1F,inactive,–
COc1ccccc1NC(=O)N1CCCCN2[C@H](CO)[C@H](c3ccc(C#CC4CCCC4)cc3)[C@H]2C1,inactive,–
CCN(CC)CCNc1nc(-c2ccccc2)nnc1C(F)(F)F,inactive,–
C[C@@H]1CN([C@@H](C)CO)S(=O)(=O)c2ccc(/C=C/c3ccccc3)cc2O[C@@H]1CN(C)C(=O)c1cccnc1,inactive,–
CO[C@@H]1CN(C)C(=O)c2cc(NC(=O)Nc3ccc(Cl)c(Cl)c3)ccc2OC[C@H](C)NC[C@H]1C,inactive,–
O=C(Nc1ccc(Cl)cc1)N1C[C@H]2[C@@H](c3ccccc31)[C@H](CO)N2CC1CCCCC1,inactive,–
CN1C(=O)c2cc(NC(=O)C3CCOCC3)ccc2OC[C@H]2O[C@H](CC(=O)NCc3ccc4c(c3)OCO4)CC[C@@H]21,inactive,–
